A selection: hits, their analogues and other compounds. The true share with any hit is near 3.4%.
FBW7 activator: activators of human E3 ligase FBW7. Q969H0. AlphaScreen FBW7–phospho-cyclin E peptide binding, activator screen. normalized activity (activation), % at 26.1 µM. 650,000 compounds, 0.13% hits. AID 1259310; in the data active = normalized activity above about 1.9%;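 note: purified mutant Fbw7 with reduced substrate affinity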
TEAD-YAP inh: TEAD-YAP interaction inhibition | HEK-TIYL cells, TEAD-Gal4/YAP UAS-luciferase luminescence | inhibition, % at 9.12 µM | 640,000 compounds, 1.4% hits | AID 1259422; in the data active = inhibition above about 32%
GPR151 ag: human GPR151 activation; PathHunter beta-arrestin GPR151 cells, luminescence; activation, % at 11.2 µM; 650,000 compounds, 1% hits; AID 1508602; in the data active = activation above about 4.9%
Target sequence (Q8TDV0 whole entry, looked up): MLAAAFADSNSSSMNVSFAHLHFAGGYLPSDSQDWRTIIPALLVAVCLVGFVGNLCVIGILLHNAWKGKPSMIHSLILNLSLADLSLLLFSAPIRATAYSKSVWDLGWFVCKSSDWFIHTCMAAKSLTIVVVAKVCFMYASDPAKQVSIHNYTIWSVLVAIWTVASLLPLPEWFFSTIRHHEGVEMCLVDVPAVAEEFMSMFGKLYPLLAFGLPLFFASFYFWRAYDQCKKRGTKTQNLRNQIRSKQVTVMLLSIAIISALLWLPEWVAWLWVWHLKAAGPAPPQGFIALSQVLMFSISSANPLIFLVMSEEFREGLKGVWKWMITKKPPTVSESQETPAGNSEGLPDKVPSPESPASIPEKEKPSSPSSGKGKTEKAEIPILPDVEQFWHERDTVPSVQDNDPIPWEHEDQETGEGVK
MITF inh: blocks human microphthalmia-associated transcription factor | 650,000 compounds, 0.91% hits | inhibition, % at 2.6 µM | AlphaScreen MITF homodimerization, bead proximity signal | O75030 | AID 1259374; in the data active = inhibition above about 50%
Hits are given with their value; - = inactive.

SMILES | FBW7 activator | TEAD-YAP inh | GPR151 ag | MITF inh
CCS(=O)(=O)C1=NN2C(=N)/C(=C\c3ccc(C)o3)C(=O)N=C2S1 | - | - | - | -
O=C(c1cccc(Nc2nccc(-c3ccc4nc(C5CC5)[nH]c(=O)c4c3)n2)c1)N1CCCC1 | - | - | - | -
COc1ccc(S(=O)(=O)N(CC(=O)NC2CC3CCC2C3)c2ccc(C)cc2)cc1 (stereo not drawn) | - | - | - | -
COc1cccc2cc(C(=O)NCc3ccco3)c(=Nc3ccc(C(=O)O)cc3)oc12 | - | 46.2 | - | -
CC1C/C(=C/c2ccncc2)C(=O)/C(=C/c2ccncc2)C1 (stereo not drawn) | - | 94 | - | -
COc1cc(OC)nc(CSCCNC(=O)CCl)n1 | - | - | - | -
COc1cc(OC)cc(C(=O)N2CCN(Cc3ccc(F)cc3)CC2)c1 | - | - | - | -
COc1ccc(-c2cn3cc(-c4ccc(F)cc4)nc3n2C)cc1 | - | 92 | - | -
CN1C/C(=C/c2cccnc2)C(=O)/C(=C/c2cccnc2)C1 | - | 74 | - | -
CCOc1ccc(Nc2nc(-c3c(C)nc4ncccn34)cs2)cc1 | - | 58 | - | -
CCOC(=O)c1cnc2c(OC)cccc2c1Nc1cc(OC)c(OC)c(OC)c1 | - | 56 | - | -
O=C(CCN1C(=O)C2C3C=CC(C3)C2C1=O)N1CCN(c2ccccc2Cl)CC1 (stereo not drawn) | - | - | - | -
COc1cc(OC)cc(C(=O)Nc2c3c(nn2-c2ccc(F)cc2)CSC3)c1 | - | - | - | -
COc1cc(Nc2cc(Nc3nccc4ccccc34)ncn2)cc(OC)c1OC | - | 49 | - | -
O=C1N[C@@H](Cc2ccc(O)cc2)C(=O)N2CCN(C(=O)OCc3ccccc3)C[C@H]12 | - | - | - | -
CNC(=O)N(C1=NCC(C)S1)c1cccc(Cl)c1 (stereo not drawn) | - | 40 | - | -
CCc1ccc(C2=CC(c3cc(OC)c(OC)c(OC)c3)n3ncnc3N2)cc1 (stereo not drawn) | - | 64.6 | - | -
CCOC(=O)C(=O)Nc1ccc(S(N)(=O)=O)cc1 | - | - | - | -
Nc1ccc(OCc2ccccc2Cl)cc1 | - | 72 | - | -
C/C(=N\NC(=O)COc1ccccc1-c1ccccc1)c1ccc(O)cc1O | - | 59 | - | -
COC(=O)c1ccc(NC(=O)CN(C2CCCCC2)S(=O)(=O)c2ccc(Cl)cc2)cc1 | - | - | - | -
COC(=O)C(=NNc1ccc2c(c1)OCCO2)C(=O)OC | - | 80.5 | - | -
Cc1cc(NC2CCCCC2)nc(NCc2ccccc2)n1 | - | 42.9 | - | -
C=CCNC(=S)NNC(=O)c1ccccc1O | - | 88.6 | - | -
Cc1nc(NC(=O)CSc2ncccc2-c2nc3ccccc3[nH]2)sc1C | - | 73 | - | -
SMILES | FBW7 activator | TEAD-YAP inh | GPR151 ag | MITF inh
O=C(CCc1nnc(Cc2c[nH]c3ccccc23)o1)NCCn1ccc2ccccc21 | 2.3 | - | - | -
Cc1ccc(-c2cc3c(nn2)-c2ccccc2C3=O)cc1 | - | 81.3 | - | -
CCOc1ccc(/C(O)=C2\C(=O)C(=O)N(c3nccs3)C2c2ccccc2)cc1 (stereo not drawn) | - | 36 | - | -
CCN(Cc1ccncc1)C1CCCN(C(=O)Nc2ccccc2SC)C1 (stereo not drawn) | - | - | - | -
COc1ccc(C2CC(c3cccs3)=NN2C(=O)CSc2nnc(CNC(=O)COc3ccccc3)n2-c2ccccc2OC)cc1 (stereo not drawn) | - | 32 | - | -
O=C(Nc1cccc(NCc2cccnc2)c1)c1ccc(Cl)cc1Cl | - | - | - | -
Cc1c(Cl)cccc1NC(=O)CC(NCCCN(C)C)C(=O)O (stereo not drawn) | - | - | - | -
COc1ccc(CN=c2oc3c(C)ncc(CO)c3cc2C(N)=O)cc1 | - | - | - | -
Cc1ccc(S(=O)(=O)N2CCC(C(=O)N3CCCC(C)C3)CC2)cc1 (stereo not drawn) | - | - | - | -
CC(Oc1cccc(Cl)c1)C(=O)Nc1cccc(F)c1 (stereo not drawn) | - | - | - | -
O=C(CSc1nncs1)Nc1ccc(OCc2ccccc2)cc1 | 11.6 | - | - | -
COc1ccc(OC)c(S(=O)(=O)Nc2ccc(C(=O)O)cc2)c1 | - | - | - | -
COc1ccc2oc(=Nc3cccc4ccccc34)c(-c3nc4ccccc4[nH]3)cc2c1 | - | - | - | -
O=c1cc2ncc(-c3[nH]ncc3[N+](=O)[O-])cn2[nH]1 | - | - | - | -
N[C@H](Cc1cc(F)cc(F)c1)c1nc2ccc(-c3ccncc3)cc2[nH]1 | - | - | - | -
COc1ccc(C2=CC(c3ccc(OC)c(OC)c3)n3ncnc3N2)cc1 (stereo not drawn) | - | 43.1 | - | -
c1ccc(-n2cnc3c(NCc4nc5ccccc5[nH]4)nc(N4CCOCC4)nc32)cc1 | - | 82.2 | - | -
COc1ccc(N(CC(=O)c2ccc(C3CCCCC3)cc2)C2=NCCCCC2)c(OC)c1 | - | 55 | - | -
Clc1cccc(-c2cnn3c(NCc4ccco4)ccnc23)c1 | 2.0 | - | - | -
CC(C)Oc1ccc(CC(=O)c2ccc(O)cc2O)cc1 | - | 66.3 | - | -
